Among the data in PubChem BioAssay AID1508600 (Functional Genomics Laboratory (NCATS/FGL), 2020) are z-score values, retold here.

Among all 53,000 sequences or so, about 3,700 (7%) were called active. The entries come from a sample that favours actives as a whole. A number with no mark means an inactive call.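 The calls were made as follows: active = gene knockdowns whose robust z-score for IL-1 alpha signal is at least 2 or at most -2, so actives lie on both sides; inactive = the rest.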

The test is described as follows: Components of the Cytosolic LPS Sensing Pathway: Gene Identification via Genome-wide siRNA Screen.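 Also: robust z of the log signal after scaling to non-targeting control siRNA wells of the plate.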 Particulars: RAW264.7 macrophages, IL-1a HTRF, actives lie on both sides, screened at 100 nM (by protocol), cells primed 5 h with Pam3CSK4 first. In outline: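 RAW264.7; siRNA 100 nM final, RNAiMAX, 48h 37 degrees C; Pam3CSK4 5 h; LipidA + TransIT-TKO 24 h; IL-1a HTRF; CellTiter-Glo viability; robust z vs negative-control median.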
Regarding GCCGUUAGAAACAAAGUCGTT against Taf3, the z-score was -2.48 (active). Take CCCUUUAAUACAUACAGUUTT against Mesp2: the z-score is 1.14.

In the case of GGAAAGCAAUGCAUUACAATT against Zbtb6, the z-score was 0.149. The value for GGUGAUUGACAGAUUCUGATT against Nr4a1 was -0.613; that for GGACUUUACAGACACUUUUTT against Kdm1b was -1.57. Under CGUCUCAACAGAGUUGGAGTT against Prmt2 stands 1.94.

For the sequence GGAAAAUGACACAGGUAUCTT against Entpd2, the z-score was -0.103. Under GGAUUGCUUCACCACAUGUTT against Fes stands 2.44 (active); under GGAAAAUGCCUCAAGACUUTT against Wdr5b, -0.0565; under GGUUCUGACAGACAAAAUUTT against Luc7l3, -0.379. With GCAUUGUUUUUCUAUUCAGTT against Cfhr1, the z-score is 0.531. Under “GGUUUCCUUUUUGUUCAUUTT against Dlg3” stands 0.566; under CGUACACCGUAUUCAUGACTT against Rapgef5, 3.6 (active); under GGCUAUGGAACAAAGUACUTT against Sostdc1, 0.838. With GGCUACAAAUCCAACUAUCTT against Ppp1r32, the z-score is 0.181. On to GGUGGAAGACAAGAGGAUATT against Sytl5, for which the z-score is -0.474. On to GCGCAAUACGUGGGUUUGUTT against Shisal2b, for which the z-score was 0.254. The value for CGAAACCUCUAAGAAGAUATT against Pole was -0.264; that for GGGUAUUAAGCAGGGAUCGTT against 1810009A15Rik was 1.11; that for GCUCACCUGAGUCAAUGAUTT against Nr5a2 was -2.25 (active). The value for GGGAAGGAUUAUGUCAAAUTT against Kit was 0.328; that for GGGACAAUUCUGGAUUAAATT against 9330155M09Rik was -0.639; that for GGCUCAACGGGAUUACUUUTT against Pgd was -0.578.

In the case of GGAGAUUGAUGAGCAUGCCTT against Rab40b, the z-score is -2.15 (active). CCUGGAUACCUUCAACUAUTT against Galnt14: the z-score is -0.209. The value for GGAAAUUGGAGAUUUUUCCTT against Ccdc54 was -1.02; that for GGUAGCAUAGGCUAGCAUATT against Crcp was 0.0494. The value for GCACUCAAAUGGUAGAUUCTT against Socs6 was -0.315. Under GGUUAAAGGAGCAGUCUAUTT against Dbn1 stands 0.636. Consider GCCAUACCUUCAACUGUCGTT against Ncoa2, for which the z-score was -2.42 (active). As for GGAUGUUCUUGCUCAUGUGTT against Fam149b, the z-score is 0.605. For the sequence GCGCAAUAAUCAGACGGUUTT against Zhx2, the z-score was -0.624.

With GGGAUAAGUACUCUGCUAATT against Sorcs3, the z-score is -0.146.

As to GGAAUCUUCCAGAACUAAATT against Rufy1, the z-score is 0.912. Turning to CGUGCAAGCAGUGAUUUUGTT against Smpx, the z-score was -1.33.

Turning to GCCAAUUGAGUCGUCUAUCTT against Rps6ka1, the z-score was 2.41 (active).

As to GCUCAUCUCGAUUUGACUGTT against Cln3, the z-score is -1.67. The value for CCCGCAACAAUAAACCUGATT against Yif1b was -1.36; that for GCUGAGAGGUAAAGACACATT against Cntd1 was 0.116. The value for GGGCAUUGUUGUUUCUAUUTT against Lhfp was -0.0841. The value for GAUGCACACGUGGGAAGACTT against Cdpf1 was 2.25 (active); that for GUGCAAACGGCAAACAUUCTT against 1700001G17Rik was 1.89. On to CCCUGUAUAUAUGAUGACATT against Ldhd, for which the z-score was -1.83.

Regarding GCAAAAUGGUUCCUUUGGATT against Sec24c, the z-score was -0.396. The value for GCGACUGUGGUGGUUACAUTT against Bcas2 was 0.444; that for GGGCUCCUUCCUUGAAAAGTT against Dclre1c was 0.365. As for “GGAAAUGUUUAUCACGGUUTT against Scube2”, the z-score is 2.05 (active). GCUCUGGUUGCCAGUUAUGTT against Ddx49: the z-score is 0.903.

Consider GGAGACCUUACCACUUGAATT against Ephx1, for which the z-score is -1.2. Under CCUCUGCUUUGUUACUUCCTT against Olfr1431 stands -0.287. Under CGACCUGUGGGAAGAUAUUTT against Apoa5 stands -0.992; under GGGAAAUUGUGUAGCAGCUTT against Slc25a29, -2.76 (active).

GGAGAAGAGAAAGAUUCUUTT against Dhx9: the z-score is 0.724. The value for GGCUCUUCUUAUGCACCCUTT against Pdyn was -0.543; that for CCAAAGCUAGGUCAUUUUATT against Slc31a2 was 0.72. In the case of GCUACCAGGAUAGCGAAACTT against P2rx2, the z-score was 0.826. Under CGAGGAUGCUUUUUAAAAATT against Inip stands -0.0653; under GGAUCUUUGCUACAAAAACTT against Fhl5, 0.48; under CCUGUUCUGUUAUCAACGGTT against Plxdc1, 0.123. Under GGCAACUGAAAUGUUUGUUTT against Rap2c stands 2.14 (active); under GGCCAGAAUAUCAUCGUCATT against Rbks, -0.163; under CCUUAUCUAUAACUCUGCUTT against Tirap, -0.772. Under GGGACAAGGACUUUAAAAATT against Scamp2 stands 0.566. For GGGAUUGUAUGAGUGCACATT against Coa4, the z-score was 0.657. As to GGGACCUACAUUACAAUUUTT against Suz12, the z-score is 1.06. The value for GGACUUGGUUUAUGAAACATT against Kif9 was -1.33; that for GGAGUGUUUGAGAAAUACCTT against Pnpla7 was 3.32 (active); that for GCUGCAUAGACUCAUGGUUTT against Znrf1 was -0.408.

GGUGGACCUGAAACGUAGCTT against Inhbb: the z-score was 0.878.

For GCGAUAUGACAGACUCUUCTT against Csrnp1, the z-score was 1.79. Under CGAAACUCCCAUUGUUAAUTT against Zfp521 stands 1.29; under GCAGUCCAAAAAAUUCGGUTT against Stox2, -2.15 (active); under GGAGCUUCGAAAAAAGUUGTT against Pex16, 0.329. The value for GGUCAAGUAUCUGAGAAAATT against Selenoh was 0.154; that for GGACGUGCUUACAUUGUACTT against Pcdhb9 was -0.212. Under GCAAUAGCAGCAACUCUUATT against Dbpht1 stands -0.369. On to CCUUCUUGUGGGAGUGAAATT against Chodl, for which the z-score was -0.0597.

For CGCAUACUGAUGAUAACUATT against Zfp317, the z-score was 2.12 (active).

Turning to GUGUAUCCCAGGCUAUCACTT against Vmn1r19, the z-score was -1.17. The value for GGGCCUGUACAUCUUCCAATT against Anpep was 0.926. Consider GUCUGAACUUCUUAGCAUCTT against Uchl4, for which the z-score was 0.788. The value for GGUAUUAGAAGAUAAUGACTT against Akt3 was -1.12; that for GGAGAACUAUUCAGAAACUTT against Btbd11 was -0.0178. For the sequence GCAAAAUUAUCAGUGAGGATT against Nt5c3b, the z-score is -2.54 (active).

As to GGCUGAUGAUACUUAAACATT against Vmn1r83, the z-score was -1.26. Under GGCCGUGUUAAGGAAUCUGTT against Cidea stands 0.653; under GGAACAACUUUCAUCUCACTT against Anxa10, 1.34. The value for GGACUUCACCAUCCACGAATT against Pgap2 was 0.622.

On to GGUGGAUUUUAAGUUUCCUTT against Aurkc, for which the z-score is 3.43 (active).

For GCAGGAUUGCAUAUAUCGGTT against Cspg5, the z-score is -0.672.

On to GGAGACUCCUAAGAAGCAGTT against Cc2d1a, for which the z-score is 0.445. The value for GGAAUAUUGUGGCCUUAUATT against Bnip3 was 0.489. Consider GGCAUUGACGAGGAUGACCTT against Supt3, for which the z-score is 2.74 (active). Regarding “GGAUAUCCAAGUAAGGUGUTT against Mrpl9”, the z-score was -0.504. The value for GGCAAAGGAUCCAAGUUUGTT against Tmem123 was 2.81 (active); that for GGGAAGCUAAUAAAAGCACTT against Rgs20 was -0.902. The value for GGAGUGUUGCCAGUUCCUATT against Tctn2 was -0.434; that for GGAGCAGAAAGAAAUUUCCTT against Gpa33 was 0.48; that for GGACCUUUAGCUGGUUUAGTT against Sowaha was 0.559. The value for GGAAUCUCGGAGGAAAACUTT against Hyou1 was 1.99.

As for CCACCCAAAAGUAAAAAGUTT against Rpp38, the z-score was -1.29. Under GGUCACAGACAUUCCCGAATT against Atad2 stands -2.89 (active).

For GGACAAAUUCUACAUCAGCTT against Adam8, the z-score is 0.0533. The value for GCCGUAUUCAUUAAUAAAGTT against Ash1l was 0.0753.

GGACAAGAGGAGCUUUUGCTT against Id3: the z-score was -0.446. The value for GGGAUUGUGUGAAUCAUACTT against Tmem230 was -1.27; that for GGGCAUAUUCAAACUUGUGTT against Elf2 was -1.68.
